# Test results taken from ChEMBL document CHEMBL5308504, “Tm Shift (DSF) assay results for EUbOPEN Chemogenomics Library” (2023).
# Several values for one entry are separate records, joined by “and”; a condition that tells them apart may be missing. Identical values can stand only once.
# Biological target: Bromodomain-containing protein 4 (Homo sapiens) (UniProt O60885)
# Settings: Compound concentration 20.0 uM, Protein concentration 2.0 uM, Result type QC Liability
row,Structure (SMILES),ΔTm
1,CNCc1ccc(-c2cc(-c3nc(-c4ccc(S(=O)(=O)C(C)C)cc4)cnc3N)on2)cc1,-2.54 °C
2,CN(C)c1ncc2cc(-c3ccc(-c4ncccc4F)cc3Cl)c(=O)n(C[C@H]3OC[C@H](N)CO3)c2n1,-2 °C
3,CN(C)C(=O)c1sc2nc(N3CCC(S(C)(=O)=O)CC3)cc(C(F)(F)F)c2c1N,-3.42 °C and 1.01 °C
4,CC1CN(CC(=O)N2CC(C)(C)c3nc(CO)c(Cc4ccc(F)cc4)cc32)C(CN2CCOCC2C)CN1 (stereo not drawn),-2.32 °C
5,CC(C)(O)[C@H](F)CN1Cc2cc(NC(=O)c3cnn4cccnc34)c(N3CCOCC3)cc2C1=O,-0.35 °C
6,CCCCC(C)(O)C/C=C/[C@H]1[C@H](O)CC(=O)[C@@H]1CCCCCCC(=O)O (stereo partly drawn),-1.42 °C
7,O=C(O)c1cccc(C2=C(c3cc(Cl)ccc3OCc3ccc(F)cc3F)CCC2)n1,-0.65 °C
8,COc1cc(-c2cn[nH]c2)ccc1C(=O)Nc1ccc2c(c1)CCNCC2,-1.67 °C
9,CNC(=O)c1ccc2c(c1)ncn2-c1ccc(CC(=O)OC(C)(C)C)cc1,-0.5 °C
10,CC(=O)Nc1cccc(-n2c(=O)n(C3CC3)c(=O)c3c(Nc4ccc(I)cc4F)n(C)c(=O)c(C)c32)c1,-2.35 °C
11,COc1cc(OC)cc(-c2cc3cnc(N)nc3nc2NC(=O)NC(C)(C)C)c1,-2.72 °C and 0.27 °C
12,CC(C)NC(=O)[C@H]1CCC[C@H]1Nc1nc(Nc2ccc(C(=O)N(C)C3CCN(C)CC3)cc2)ncc1Cl,-1.48 °C and -0.92 °C
13,Cc1ccccc1Oc1cc(-n2c(=O)cc(C(F)(F)F)[nH]c2=O)c2ccccc2c1Cl,-1.47 °C
14,CC(=O)Oc1ccc2c(c1)[C@@]1(C)CCC[C@](C)(C(=O)OC(=O)[C@@]3(C)CCC[C@]4(C)c5cc(OC(C)=O)ccc5CC[C@@H]34)[C@@H]1CC2,-2.81 °C
15,CS(=O)(=O)NC(=O)CCC/C=C\C[C@H]1C(=O)C[C@@H](O)[C@@H]1/C=C/[C@@H](O)COc1ccccc1,-2 °C
16,CN1CCN(c2ccc(-n3cc(-c4ccncc4OCC4CCNCC4)cn3)cc2)CC1,-1.52 °C
17,CC(=O)c1c(C)c2cnc(Nc3ccc(N4CCN(CCOCCOCCOCCNC(=O)COc5cccc6c5C(=O)N(C5CCC(=O)NC5=O)C6=O)CC4)cn3)nc2n(C2CCCC2)c1=O (stereo not drawn),-1.51 °C
18,Fc1cccc(-n2cnc3c(NCc4nc5c(F)c(F)ccc5[nH]4)nc(N4CCOCC4)nc32)c1,0.39 °C
19,Cc1cc(-c2ccnc(Nc3cnn(C)c3)n2)ccc1CNC(=O)N1CC(OC(C)C)C1,-2.36 °C
20,NS(=O)(=O)c1ccc(Nc2nc(OCC3CCCCC3)c3nc[nH]c3n2)cc1,0.59 °C

row,Structure (SMILES),ΔTm
1,OC(c1ccc(-c2ccc(CN3CCN(Cc4ccncc4)CC3)cc2)c(F)c1)(C(F)(F)F)C(F)(F)F,-1.34 °C
2,Cc1[nH]c2c(N3CCCCC3)c(-c3ccccc3)nn2c(=O)c1-c1ccc(O)cc1,-1.3 °C
3,CN[C@@H](C)C(=O)N[C@H](C(=O)N1CCC[C@H]1C(=O)N[C@@H]1CCCc2ccccc21)C1CCCCC1,-2.83 °C
4,CC[C@H](CO)Nc1nc(Nc2cccc(-c3ccccn3)c2)c2ncn(C(C)C)c2n1,-1.32 °C
5,O=C(O)c1ccc(OCCCc2ccc(OCCCCOC3CCCCC3)cc2)c(C(=O)NC2CCCC(C(=O)O)C2)c1 (stereo not drawn),0.35 °C
6,CC1CCN(c2ccnc(NCc3cn(C)cn3)n2)CC1,-1.06 °C
7,CN1CCC(C#N)(NC(=O)[C@@H](NC(=O)N2CCOCC2)C(C)(C)C)CC1,0.17 °C
8,Cn1cnc(Cn2ccc3ccc(CNCc4[nH]c5ccccc5c4[C@H]4NC(=O)c5ccc(O)cc54)cc32)c1,0.36 °C
9,O=C(O)CCCCN(CCc1ccccc1OCc1ccc(CCc2ccccc2)cc1)Cc1ccc(C(=O)O)cc1,-0.88 °C
10,CC(C)c1nc2c(c3c1[C@H](c1ccc(C(F)(F)F)cc1)OC31CCOCC1)[C@H](O)CC(C)(C)C2,-0.03 °C
11,O=C(O)/C=C/c1ccc(Cn2ccnc2)cc1,-0.17 °C
12,CN1CCN(c2ccc(Nc3ncc4cc5n(c4n3)C3(CCCCC3)CNC5=O)nc2)CC1,-0.66 °C
13,COc1cc(C(=O)NCCOCCOCCOCC(=O)N[C@H](C(=O)N2C[C@H](O)C[C@H]2C(=O)NCc2ccc(-c3scnc3C)cc2)C(C)(C)C)ccc1Nc1ncc(C(F)(F)F)c(Oc2cccc3c2C(=O)CC3)n1,-0.02 °C
14,Oc1c(-c2cccnc2)cnn1-c1ccccn1,-1.85 °C
15,COc1ccc(F)c(F)c1C(=O)c1cnc(NC2CCN(S(C)(=O)=O)CC2)nc1N,0.74 °C
16,CN(CCCCCCC1=C(c2cc(F)cc(F)c2)CCCc2cc(O)ccc21)CCCCS(=O)(=O)CCCC(F)(F)F,1.66 °C
17,COCCN(C)c1ccc(NC(=O)/C=C(\C)c2ccc3ccccc3c2)c(C(=O)O)c1,-1.96 °C
18,Nc1nccc(-c2c(-c3ccc(F)cc3)ncn2C2CCN(Cc3ccon3)CC2)n1,-2.58 °C
19,O=C(Nc1snnc1C(=O)Nc1ccc(N2CCCC2)cc1)c1cncc(C(F)(F)F)c1,-0.7 °C

# Biological target: T1, Transcription intermediary factor 1-alpha (Homo sapiens) (UniProt O15164)
# T1 sequence (whole entry): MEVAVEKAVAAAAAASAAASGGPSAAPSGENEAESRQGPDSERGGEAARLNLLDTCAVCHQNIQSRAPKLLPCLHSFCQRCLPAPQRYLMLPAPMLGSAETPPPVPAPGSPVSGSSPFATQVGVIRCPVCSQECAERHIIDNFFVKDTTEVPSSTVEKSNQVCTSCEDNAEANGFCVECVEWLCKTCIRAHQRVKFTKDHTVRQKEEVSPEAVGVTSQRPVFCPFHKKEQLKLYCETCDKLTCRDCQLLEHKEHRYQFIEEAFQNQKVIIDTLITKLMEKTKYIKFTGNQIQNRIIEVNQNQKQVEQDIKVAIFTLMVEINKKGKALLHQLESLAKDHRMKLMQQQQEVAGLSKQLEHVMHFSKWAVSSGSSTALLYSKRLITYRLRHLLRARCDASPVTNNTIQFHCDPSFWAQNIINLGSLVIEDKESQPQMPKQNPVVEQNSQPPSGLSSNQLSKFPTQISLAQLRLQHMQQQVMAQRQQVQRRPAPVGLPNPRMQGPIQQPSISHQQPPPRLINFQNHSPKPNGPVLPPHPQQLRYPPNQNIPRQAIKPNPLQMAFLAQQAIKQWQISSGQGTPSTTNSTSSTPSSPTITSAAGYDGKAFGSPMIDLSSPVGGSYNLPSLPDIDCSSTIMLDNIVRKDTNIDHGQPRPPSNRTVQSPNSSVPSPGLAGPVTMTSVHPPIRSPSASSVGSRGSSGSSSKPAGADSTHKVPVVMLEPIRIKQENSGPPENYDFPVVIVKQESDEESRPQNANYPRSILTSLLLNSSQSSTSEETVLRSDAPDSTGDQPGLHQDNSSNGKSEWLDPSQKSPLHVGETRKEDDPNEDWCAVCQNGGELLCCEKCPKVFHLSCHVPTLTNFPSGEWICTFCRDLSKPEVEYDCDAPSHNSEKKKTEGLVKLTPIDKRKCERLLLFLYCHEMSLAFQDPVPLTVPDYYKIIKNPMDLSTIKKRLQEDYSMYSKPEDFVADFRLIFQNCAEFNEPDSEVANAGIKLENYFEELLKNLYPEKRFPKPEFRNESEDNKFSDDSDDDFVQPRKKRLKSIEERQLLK
# Settings: Compound concentration 20.0 uM, Protein concentration 2.0 uM, Result type QC Liability
row,Structure (SMILES),ΔTm
1,CNCc1ccc(-c2cc(-c3nc(-c4ccc(S(=O)(=O)C(C)C)cc4)cnc3N)on2)cc1,-0.96 °C
2,CN(C)c1ncc2cc(-c3ccc(-c4ncccc4F)cc3Cl)c(=O)n(C[C@H]3OC[C@H](N)CO3)c2n1,-2.59 °C
3,CN(C)C(=O)c1sc2nc(N3CCC(S(C)(=O)=O)CC3)cc(C(F)(F)F)c2c1N,0.17 °C and 0.19 °C
4,CC1CN(CC(=O)N2CC(C)(C)c3nc(CO)c(Cc4ccc(F)cc4)cc32)C(CN2CCOCC2C)CN1 (stereo not drawn),-3.23 °C
5,CC(C)(O)[C@H](F)CN1Cc2cc(NC(=O)c3cnn4cccnc34)c(N3CCOCC3)cc2C1=O,-2.63 °C
6,CCCCC(C)(O)C/C=C/[C@H]1[C@H](O)CC(=O)[C@@H]1CCCCCCC(=O)O (stereo partly drawn),-0.79 °C
7,O=C(O)c1cccc(C2=C(c3cc(Cl)ccc3OCc3ccc(F)cc3F)CCC2)n1,-2.91 °C
8,COc1cc(-c2cn[nH]c2)ccc1C(=O)Nc1ccc2c(c1)CCNCC2,-2.57 °C
9,CNC(=O)c1ccc2c(c1)ncn2-c1ccc(CC(=O)OC(C)(C)C)cc1,-3.2 °C
10,CC(=O)Nc1cccc(-n2c(=O)n(C3CC3)c(=O)c3c(Nc4ccc(I)cc4F)n(C)c(=O)c(C)c32)c1,-2.86 °C
11,COc1cc(OC)cc(-c2cc3cnc(N)nc3nc2NC(=O)NC(C)(C)C)c1,-2.2 °C and -1.8 °C
12,CC(C)NC(=O)[C@H]1CCC[C@H]1Nc1nc(Nc2ccc(C(=O)N(C)C3CCN(C)CC3)cc2)ncc1Cl,0.3 °C and -2.89 °C
13,Cc1ccccc1Oc1cc(-n2c(=O)cc(C(F)(F)F)[nH]c2=O)c2ccccc2c1Cl,-0.87 °C
14,CC(=O)Oc1ccc2c(c1)[C@@]1(C)CCC[C@](C)(C(=O)OC(=O)[C@@]3(C)CCC[C@]4(C)c5cc(OC(C)=O)ccc5CC[C@@H]34)[C@@H]1CC2,-3.04 °C
15,CS(=O)(=O)NC(=O)CCC/C=C\C[C@H]1C(=O)C[C@@H](O)[C@@H]1/C=C/[C@@H](O)COc1ccccc1,-0.45 °C
16,CN1CCN(c2ccc(-n3cc(-c4ccncc4OCC4CCNCC4)cn3)cc2)CC1,-2.76 °C
17,CC(=O)c1c(C)c2cnc(Nc3ccc(N4CCN(CCOCCOCCOCCNC(=O)COc5cccc6c5C(=O)N(C5CCC(=O)NC5=O)C6=O)CC4)cn3)nc2n(C2CCCC2)c1=O (stereo not drawn),0.27 °C
18,Fc1cccc(-n2cnc3c(NCc4nc5c(F)c(F)ccc5[nH]4)nc(N4CCOCC4)nc32)c1,-0.44 °C
19,Cc1cc(-c2ccnc(Nc3cnn(C)c3)n2)ccc1CNC(=O)N1CC(OC(C)C)C1,0.22 °C
20,NS(=O)(=O)c1ccc(Nc2nc(OCC3CCCCC3)c3nc[nH]c3n2)cc1,-0.84 °C

row,Structure (SMILES),ΔTm
1,OC(c1ccc(-c2ccc(CN3CCN(Cc4ccncc4)CC3)cc2)c(F)c1)(C(F)(F)F)C(F)(F)F,-2.91 °C
2,Cc1[nH]c2c(N3CCCCC3)c(-c3ccccc3)nn2c(=O)c1-c1ccc(O)cc1,-2.05 °C
3,CN[C@@H](C)C(=O)N[C@H](C(=O)N1CCC[C@H]1C(=O)N[C@@H]1CCCc2ccccc21)C1CCCCC1,-1.41 °C
4,CC[C@H](CO)Nc1nc(Nc2cccc(-c3ccccn3)c2)c2ncn(C(C)C)c2n1,-3.54 °C
5,O=C(O)c1ccc(OCCCc2ccc(OCCCCOC3CCCCC3)cc2)c(C(=O)NC2CCCC(C(=O)O)C2)c1 (stereo not drawn),0.3 °C
6,CC1CCN(c2ccnc(NCc3cn(C)cn3)n2)CC1,-0.77 °C
7,CN1CCC(C#N)(NC(=O)[C@@H](NC(=O)N2CCOCC2)C(C)(C)C)CC1,0.14 °C
8,Cn1cnc(Cn2ccc3ccc(CNCc4[nH]c5ccccc5c4[C@H]4NC(=O)c5ccc(O)cc54)cc32)c1,0.2 °C
9,O=C(O)CCCCN(CCc1ccccc1OCc1ccc(CCc2ccccc2)cc1)Cc1ccc(C(=O)O)cc1,0.09 °C
10,CC(C)c1nc2c(c3c1[C@H](c1ccc(C(F)(F)F)cc1)OC31CCOCC1)[C@H](O)CC(C)(C)C2,0.26 °C
11,O=C(O)/C=C/c1ccc(Cn2ccnc2)cc1,-0.33 °C
12,CN1CCN(c2ccc(Nc3ncc4cc5n(c4n3)C3(CCCCC3)CNC5=O)nc2)CC1,-0.72 °C
13,COc1cc(C(=O)NCCOCCOCCOCC(=O)N[C@H](C(=O)N2C[C@H](O)C[C@H]2C(=O)NCc2ccc(-c3scnc3C)cc2)C(C)(C)C)ccc1Nc1ncc(C(F)(F)F)c(Oc2cccc3c2C(=O)CC3)n1,2.06 °C
14,Oc1c(-c2cccnc2)cnn1-c1ccccn1,0.29 °C
15,COc1ccc(F)c(F)c1C(=O)c1cnc(NC2CCN(S(C)(=O)=O)CC2)nc1N,-1.4 °C
16,CN(CCCCCCC1=C(c2cc(F)cc(F)c2)CCCc2cc(O)ccc21)CCCCS(=O)(=O)CCCC(F)(F)F,1.21 °C
17,COCCN(C)c1ccc(NC(=O)/C=C(\C)c2ccc3ccccc3c2)c(C(=O)O)c1,-0.91 °C
18,Nc1nccc(-c2c(-c3ccc(F)cc3)ncn2C2CCN(Cc3ccon3)CC2)n1,-2.27 °C
19,O=C(Nc1snnc1C(=O)Nc1ccc(N2CCCC2)cc1)c1cncc(C(F)(F)F)c1,-1.14 °C
